The text below walks through data of the supplement of paper PMC4166925.

± gives the standard deviation of the averaged measurements. The full ranking holds about 33,000 sequences; the median of “E-score (dimensionless, -0.5 to 0.5)” is about -0.049, and the highest 2% start at about 0.37. Shown is part of a subset that was picked to be rich in the highest values.

In this assay the test system is T1, PmTbr T-box DNA-binding domain (GST fusion).
T1 sequence: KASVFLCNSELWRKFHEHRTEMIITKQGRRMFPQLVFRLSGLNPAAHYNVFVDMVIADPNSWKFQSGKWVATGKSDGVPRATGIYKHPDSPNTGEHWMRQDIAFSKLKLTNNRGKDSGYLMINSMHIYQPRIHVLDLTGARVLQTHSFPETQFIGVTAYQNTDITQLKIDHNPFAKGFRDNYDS
Briefly: PBM E-score of 8-mer (E-score (dimensionless, -0.5 to 0.5)); Tbr is Tbrain of the sea star Patiria miniata (Pm) or the sea urchin Strongylocentrotus purpuratus (Sp); higher = stronger binding preference. Conditions: the construct has about 5 more residues each side. Put shortly:
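Using the Universal PBM Analysis Suite, every ungapped 8-mer received an enrichment E-score averaged over duplicate arrays. Probe intensities came from double-stranded Universal Agilent oligonucleotide arrays incubated with 200 nM GST-fused Tbr T-box DNA-binding domain in PBS (pH 7.5). That protein was expressed in BL21 E. coli at 20 °C and purified by glutathione affinity chromatography.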
As to GAAACCGA, the “PBM E-score of 8-mer” value is -0.0132 ± 0.073.
In the case of ACACCTTA, the “PBM E-score of 8-mer” value was determined as 0.4762 ± 0.00075.
The same measure for ATCAGGTA: -0.0936 ± 0.033.
In the case of GCTCCTGA, the “PBM E-score of 8-mer” value was found to be -0.206 ± 0.08.
Consider GCTTCACA, for which the “PBM E-score of 8-mer” value came to 0.301 ± 0.014.
On to ACTTGTTG, for which the “PBM E-score of 8-mer” value is 0.332 ± 0.018.
In the case of ACAAGTGA it was 0.277 ± 0.034.
The same measure for TATTCACA: 0.411 ± 0.029.
The same measure for AGAAGGGA: -0.301 ± 0.082; for ATGGCAGA: -0.0257 ± 0.063.
Turning to CCGCTGAA, the “PBM E-score of 8-mer” value is -0.279 ± 0.04.
As for CACGCCAC, the “PBM E-score of 8-mer” value worked out at 0.222 ± 0.04.
On to CACCGTCC, for which the “PBM E-score of 8-mer” value stood at 0.0123 ± 0.0021.
On to CCACCTTA, for which the “PBM E-score of 8-mer” value was 0.246 ± 0.036.
In the case of CACACAAA, the “PBM E-score of 8-mer” value is 0.0927 ± 0.064.
As for GTGCTTGA, the “PBM E-score of 8-mer” value was 0.00432 ± 0.026.
On to AGCTAACA, for which the “PBM E-score of 8-mer” value is 0.209 ± 0.033.
Consider ATCGTCAT, for which the “PBM E-score of 8-mer” value is -0.0319 ± 0.033.
In the case of CGTGCAGC, the “PBM E-score of 8-mer” value is 0.0118 ± 0.029.
For the sequence CTCACCGC, the “PBM E-score of 8-mer” value was 0.055 ± 0.076.
Regarding CTATCACC, the “PBM E-score of 8-mer” value was 0.431 ± 0.0063.
As for AACCTTGG, the “PBM E-score of 8-mer” value worked out at -0.183 ± 0.041.
With AAGCGCGA, the “PBM E-score of 8-mer” value was 0.375 ± 0.017.
On to GCGGTGTA, for which the “PBM E-score of 8-mer” value came out at -0.136 ± 0.021.
ACGGGCGC: the “PBM E-score of 8-mer” value is 0.0455 ± 0.05.
CAGGTGCA: the “PBM E-score of 8-mer” value is 0.277 ± 0.021.
Turning to CACCTTGC, the “PBM E-score of 8-mer” value was determined as 0.4191 ± 0.0029.
The same measure for CGCTAACC: 0.256 ± 0.017; for GACCTCTA: -0.259 ± 0.07; for CCGCTAAC: 0.169 ± 0.038.
On to GAGTGTAC, for which the “PBM E-score of 8-mer” value was -0.079 ± 0.061.
As for GCACAGGA, the “PBM E-score of 8-mer” value is -0.162 ± 0.05.
The same measure for CCAGTGCG: 0.133 ± 0.074; for CACCTCCA: 0.423 ± 0.0067; for GACTGACA: 0.142 ± 0.069.
Take CCACTTAG: the “PBM E-score of 8-mer” value is -0.0105 ± 0.01.
In the case of ACACTTTC, the “PBM E-score of 8-mer” value turned out to be 0.408 ± 0.0072.
In the case of ACTTGTGA it was 0.411 ± 0.0095; in that of GGGTTCGA, -0.0834 ± 0.013.
As to TACCCATA, the “PBM E-score of 8-mer” value came out at -0.104 ± 0.024.
Turning to ACTTGCGA, the “PBM E-score of 8-mer” value came out at 0.386 ± 0.006.
In the case of AAGGTGAT it was 0.424 ± 0.021; in that of ACTGCTGA, 0.181 ± 0.035; in that of GCAGACAA, -0.0224 ± 0.054.
Regarding CTTGGAAA, the “PBM E-score of 8-mer” value was -0.0932 ± 0.023.
Regarding GGTAAGTA, the “PBM E-score of 8-mer” value came to -0.0321 ± 0.051.
Take GTCGACGA: the “PBM E-score of 8-mer” value was 0.155 ± 0.015.
As for AAGAGTGT, the “PBM E-score of 8-mer” value turned out to be 0.289 ± 0.055.
For AGACCTCA, the “PBM E-score of 8-mer” value was determined as 0.0571 ± 0.053.
In the case of TAGTGAGA it was 0.278 ± 0.022.
Take AGACACCA: the “PBM E-score of 8-mer” value is 0.2603 ± 0.00061.
With GCTCGCAA, the “PBM E-score of 8-mer” value is 0.242 ± 0.015.
As to GATGTGAC, the “PBM E-score of 8-mer” value stood at 0.308 ± 0.017.
Consider AGCAAACA, for which the “PBM E-score of 8-mer” value is 0.0237 ± 0.023.
In the case of AACCTCAA it was -0.113 ± 0.028.
Consider CGTGGCAA, for which the “PBM E-score of 8-mer” value came to 0.122 ± 0.044.
In the case of ATCCCGCG, the “PBM E-score of 8-mer” value was -0.042 ± 0.095.
For the sequence AACACGTG, the “PBM E-score of 8-mer” value came to 0.38 ± 0.016.
The same measure for AATGATCG: -0.0804 ± 0.013; for GACGACAC: 0.305 ± 0.034; for ATAGGGGG: -0.0469 ± 0.086.
Turning to ATACCTAA, the “PBM E-score of 8-mer” value was found to be 0.0416 ± 0.058.
In the case of CAAGGTGG, the “PBM E-score of 8-mer” value is 0.323 ± 0.03.
As for AGGAGATG, the “PBM E-score of 8-mer” value is -0.0689 ± 0.011.
CAAGTGAC: the “PBM E-score of 8-mer” value worked out at 0.325 ± 0.021.
On to GCTAAGGA, for which the “PBM E-score of 8-mer” value was -0.08306 ± 0.00035.
Regarding GTGCTAAA, the “PBM E-score of 8-mer” value was 0.435 ± 0.007.
In the case of CCAACACA, the “PBM E-score of 8-mer” value turned out to be 0.241 ± 0.023.
With AATGTTAA, the “PBM E-score of 8-mer” value is -0.0297 ± 0.11.
As to ATGACCTC, the “PBM E-score of 8-mer” value was found to be -0.0665 ± 0.086.
The same measure for TACAACGA: -0.18 ± 0.034; for ACGCGCGC: 0.157 ± 0.033; for AATGTTAT: -0.00229 ± 0.038.
Turning to GGGTGTTA, the “PBM E-score of 8-mer” value stood at 0.4737 ± 0.00077.
GAGGCGCC: the “PBM E-score of 8-mer” value is 0.269 ± 0.018.
On to GACAGGCA, for which the “PBM E-score of 8-mer” value is -0.0532 ± 0.041.
As to CCTGACAG, the “PBM E-score of 8-mer” value was 0.218 ± 0.036.
Turning to AATCGCGA, the “PBM E-score of 8-mer” value is 0.3771 ± 0.0028.
Regarding AAGTGATA, the “PBM E-score of 8-mer” value was determined as 0.37 ± 0.025.
Consider ACAGCGCG, for which the “PBM E-score of 8-mer” value was 0.258 ± 0.0087.
Turning to GGCCTGAC, the “PBM E-score of 8-mer” value is -0.103 ± 0.02.
In the case of GGCGTGAA it was 0.4668 ± 0.002; in that of GATTCACA, 0.38 ± 0.041.
In the case of CTTTGCGA it was 0.0629 ± 0.022; in that of GCCACACA, 0.279 ± 0.031; in that of GTCGACAC, 0.406 ± 0.013.
Consider GGGGGTCA, for which the “PBM E-score of 8-mer” value is -0.0111 ± 0.17.
The same measure for CCGTGTTA: 0.24 ± 0.041; for ATAGGTAC: -0.105 ± 0.041.
Take GCGCGAAC: the “PBM E-score of 8-mer” value worked out at 0.411 ± 0.017.
Regarding CTTTGCTC, the “PBM E-score of 8-mer” value is -0.0392 ± 0.02.
As for ATATACGA, the “PBM E-score of 8-mer” value is -0.298 ± 0.059.
For the sequence TCTTGGCA, the “PBM E-score of 8-mer” value is 0.0497 ± 0.1.
In the case of AAGTGTCT, the “PBM E-score of 8-mer” value is 0.329 ± 0.022.
